Values joined by “and” are separate entries in the source; they are usually repeats but may differ in a detail not shown here. Equal values may be shown once. About 83,000 compounds went through this panel and 20% of them were active in at least one assay; those are over-represented in the sample as a whole.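 Testing used 96-well plates and a 48-hour single-concentration exposure. Example: -40 means 40% of the starting cells died.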 Active and inactive are the calls of the source. The calls were made as follows: active = growth percent below 10; inactive = the rest.
System: HL-60(TB) leukemia
Assay: NCI-60 one-dose screen, 48 h (100 = growth as untreated, 0 = no growth, -100 = all killed)
Settings: 10 µM unless noted

Row | SMILES | growth
1 | O=[N+]([O-])c1ccc(S(=O)Cc2ccccc2)c([N+](=O)[O-])c1 (stereo not given) | 56.4% (inactive) and -7.5% (active)
2 | COc1ccc(-c2cc(-c3ccc(Cl)cc3)c(C#N)c(=O)n2CCCCC(=O)Nc2ccccc2N)cc1 | 3.34% (active)
3 | COc1ccc(C(O)c2ccccc2)cc1 (stereo not given) | 102% (inactive)
4 | CC1=C(Nc2ccc(N3CCN(C)CC3)cc2)C(=O)c2cncnc2C1=O | -26.6% (active)
5 | CC(C)n1cnc2c(=S)nc[nH]c21 | 141% (inactive)
6 | COc1ccc(C/C(C)=C(/c2ccc(OCCN3CCCCC3)cc2)c2ccc(OC(=O)NCc3ccccc3)cc2)cc1 | -75.1% (active)
7 | Cc1ccc(N)cc1S(=O)(=O)O | 92.7% (inactive) and 111% (inactive)
8 | O=C1C=CC[C@H](/C=C/c2ccccc2)O1 | 13.5% (inactive) and -34.5% (active)
9 | Cc1cc(C(=O)CSc2nc3ccccc3c(=O)[nH]2)c(C)n1C | 102% (inactive)
10 | COc1ccc(/C=C2\C(=O)N=C3N2NC(c2cc(Br)ccc2O)C=C(C)N3c2ccccc2)cc1 (stereo not given) | 99% (inactive)
11 | C=C1C(=O)O[C@H]2[C@H]1CC/C(Cn1cc(CNCCc3c[nH]c4ccccc34)nn1)=C\CC[C@@]1(C)O[C@@H]21 | 26.1% (inactive)
12 | Fc1ccc(CNc2cccc3[nH]c(C(F)(F)F)nc23)cc1 | 55% (inactive)
13 | OCc1ncc(-c2ccccc2)s1 | 91.1% (inactive)
14 | CCN(CC)c1nc(SCc2ccccc2Cl)ncc1C | 89.7% (inactive)
15 | CN(C)CCNc1nc2ccccc2c2c(=O)c3ccccc3sc12 | 9.19% (active)

— PubChem BioAssay (NCI)
